Assay outcomes as filed in PubChem BioAssay.
Sampled rows, rich in hits. Any-hit rate of the full collection: about 18%.
IL1B secr inh – qHTS for Inhibitors of Inflammasome Signaling: IL-1-beta AlphaLISA Primary Screen; THP-1 LPS/ATP IL-1B secretion, AlphaLISA, 16 h; active compounds read low; activity change, % at 57.5 µM; hit rate 4.7% among 360,000; in the data active = activity change below about -50%; inconclusive = mostly about -30% to -49%
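Secreted IL-1B measured by AlphaLISA bead assay after 16 h compound exposure of THP-1 cells; compounds (final up to 57.5 uM) added 1 h before LPS (250 ng/mL) and ATP (1.25 mM) stimulation; lower signal means less secretion.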
CtBP-E1A blk – qHTS Assay for Inhibitors of the CtBP/E1A Interaction | CtBP / adenovirus E1A interaction (AlphaScreen) | AlphaScreen GST-E1A/His-CtBP binding, 1536-well; active compounds read low | activity change, % (test concentration not listed) | hit rate 0.49% among 340,000 | AID 651724, 2012; in the data active = activity change below about -65%; inconclusive = mostly about -30% to -63%
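In 5 uL wells, 23 nL compound meets equimolar GST-E1A and His-CtBP (5X stock 125 nM each) for 2 h, 37 °C. Beads (5X, 50 ug/mL) then 1 h, 37 °C, dark.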
TDP1 block – qHTS Assay for Inhibitors of Tyrosyl-DNA Phosphodiesterase (TDP1); Tyrosyl-DNA phosphodiesterase 1 (Homo sapiens), Q9NUW8; recombinant TDP1, AlphaScreen DNA substrate cleavage; Potency, µM (series often up to 130 µM), inactives show top-dose activity change, negative = inhibition, actives largely listed as inhibitors; hit rate 0.28% among 350,000; note: potency is the fitted concentration of half-maximal effect; nearly all actives have a fitted effect of over 40% in size
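Recombinant human Tdp1 (E. coli-expressed, 1 nM final) preincubated with compounds 15 min at room temperature, then 5'-biotin/3'-phosphotyrosine-FITC DNA substrate (15 nM final) added for 5 min. AlphaScreen beads (10 ug/ml final) added 10 min; cleavage lowers signal.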
DT40 TDP1 CPT – qHTS for Inhibitors of human tyrosyl-DNA phosphodiesterase 1 (TDP1): qHTS in cells in presence of CPT | chicken DT40 Tdp1-/-;hTDP1 cells + 20 nM CPT, ATP luminescence, 48 h | Potency, µM (highest dose often 46.2 µM), inactives show top-dose activity change, negative = growth inhibition, usual class: inhibitors | hit rate 12% among 420,000 | AID 686979, 2013; note: potency is the fitted concentration of half-maximal effect; nearly all actives have a fitted effect of over 55% in size
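Chicken DT40 Tdp1-/- cells complemented with human TDP1, 400 cells/well, exposed to compounds plus 20 nM camptothecin for at least 48 h at 37 C; viability read as ATP content by CellTiter-Glo luminescence.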
Six1-Eya2 blk – qHTS Assay for Inhibitors of the Six1/Eya2 Interaction; Homeobox protein SIX1 (Homo sapiens) + Protein phosphatase EYA2 (Homo sapiens), …; hit rate 0.56% among 360,000; AlphaScreen GST-Six1/His-Eya2 binding, biochemical; active compounds read low; activity change, % (concentration not given with the values); in the data active = activity change below about -65%; inconclusive = mostly about -30% to -63%
Target sequence (O00167 whole entry, looked up): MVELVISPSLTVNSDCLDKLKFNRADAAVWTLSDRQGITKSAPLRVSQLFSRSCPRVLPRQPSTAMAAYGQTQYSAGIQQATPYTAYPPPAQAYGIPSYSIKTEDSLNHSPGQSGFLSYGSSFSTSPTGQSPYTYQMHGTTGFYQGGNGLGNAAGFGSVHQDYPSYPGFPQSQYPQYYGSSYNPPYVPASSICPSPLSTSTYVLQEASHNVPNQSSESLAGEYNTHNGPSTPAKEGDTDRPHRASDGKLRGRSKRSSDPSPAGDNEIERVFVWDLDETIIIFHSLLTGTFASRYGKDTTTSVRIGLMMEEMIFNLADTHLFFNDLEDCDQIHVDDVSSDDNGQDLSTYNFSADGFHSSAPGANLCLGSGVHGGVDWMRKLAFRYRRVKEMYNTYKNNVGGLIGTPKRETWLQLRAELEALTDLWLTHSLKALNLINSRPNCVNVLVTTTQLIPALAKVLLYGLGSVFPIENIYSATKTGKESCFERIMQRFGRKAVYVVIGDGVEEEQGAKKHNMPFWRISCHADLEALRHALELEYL
Target sequence (Q15475 whole entry, looked up): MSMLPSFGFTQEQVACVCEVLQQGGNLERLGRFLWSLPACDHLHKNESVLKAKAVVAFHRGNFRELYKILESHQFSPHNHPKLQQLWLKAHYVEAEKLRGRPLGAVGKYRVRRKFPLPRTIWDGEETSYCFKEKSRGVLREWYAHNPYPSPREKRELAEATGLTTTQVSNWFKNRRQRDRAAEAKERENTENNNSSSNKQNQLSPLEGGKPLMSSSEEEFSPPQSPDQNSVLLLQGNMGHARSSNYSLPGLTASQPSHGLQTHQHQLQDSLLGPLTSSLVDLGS
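Homogeneous AlphaScreen proximity assay pairing GST-Six1 with His-tagged Eya2 (added as 5X mix: 250 nM and 500 nM) in 50 mM Tris pH 8.0, 300 mM NaCl, 1 mM TCEP. Glutathione donor and nickel acceptor beads; 1 h, 37 °C, dark.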
TDP1 cell noCPT – qHTS for Inhibitors of human tyrosyl-DNA phosphodiesterase 1 (TDP1): qHTS in cells in absence of CPT; hit rate 15% among 420,000; Potency, µM (highest dose often 46.2 µM), for the others: at the highest dose activity change, negative = growth inhibition, hits mostly inhibitors; DT40 Tdp1-/- hTDP1 cells, no CPT, ATP luminescence, 48 h; note: potency is the fitted concentration of half-maximal effect; nearly all actives have a fitted effect of over 55% in size
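A cellular qHTS used chicken DT40 cells lacking endogenous Tdp1 but carrying stably transfected human TDP1. Compounds were applied without camptothecin, and cell growth kinetics were judged by ATP-dependent luminescence after ≥48 hr.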
Active calls of the source: *; ? = inconclusive; / = no result shown; ! = a repeat was not active; [ ] = remark or other dose. Unless noted, calls come from the whole dose curve; as a rule, active = well fitted curve in the direction sought with a large enough effect; inconclusive = small, poorly fitted or top-dose-only effect, or another doubt; inactive = no such curve, though single readings can be large; an effect the other way counts as inactive or inconclusive. % is set by controls: 0 for no effect and ±100 for the full control effect.

SMILES	IL1B secr inh	CtBP-E1A blk	TDP1 block	DT40 TDP1 CPT	Six1-Eya2 blk	TDP1 cell noCPT
CC(C)CC(C)N (centres undefined)	1	6	-3%	3%	10	9%
N#Cc1ccc(OCC(=O)N2CCN(Cc3ccc4c(c3)OCO4)CC2)cc1	-2	4	-4%	4%	-3	?
COC(=O)C1=C(c2ccccc2)C[C@@H]2CC[C@H]1N2C(=O)NCCO	9	0	/	13%	6	0%
Cn1c(O)c(C(=Nc2ccccc2)SCc2ccccc2Cl)c(=O)n(C)c1=O	?	2	-3%	5.8µM*	0	8.2µM*
CC(Cc1ccc(C(C)(C)C)cc1)CN1CC(C)OC(C)C1 (centres undefined)	/	/	15%	/	/	/
Clc1ccc(CSc2nnc(-c3ccccn3)n2Cc2ccco2)cc1Cl	-1	2	/	?	1	?
COc1cccc(CNCCc2ccccc2)c1OC	-4	16	1%	4%	3	-20%
CN1Cc2ccccc2[C@@H]2c3cccc4[nH]cc(c34)C[C@H]21	/	/	13%	5.2µM*	/	5.8µM*
COc1ccc(OCC(=O)N2CCN(Cc3cc(=O)n4nc(-c5ccccc5C)sc4n3)CC2)cc1	/	/	3%	15µM*	/	10µM*
CC1(C)Cc2c(c(N3CCOCC3)nc3sc4c(NCc5ccccc5)nnnc4c23)CS1	-21	-1	/	16µM*	-3	23µM*
C[C@@H]1CN([C@@H](C)CO)C(=O)CCCn2cc(nn2)CO[C@H]1CN(C)C(=O)Oc1cccc2ccccc12	-12	3	/	-25%	4	-8%
COc1cc(OC)cc(C(=O)Nc2ccc(Br)cc2C(=O)c2ccccc2)c1	38	1	3%	-10%	-2	-25%
C[C@@H]1CCCCO[C@H](CN(C)Cc2ccccc2)[C@@H](C)CN([C@H](C)CO)C(=O)c2cc(NC(=O)c3ccccc3)ccc2O1	-17	-14	/	?	-1	18µM*
N=C1C(c2ccccc2)=C(O)CN1Cc1ccco1	-15	12	6%	-4%	1	-29%
CN(CCc1ccccc1)Cc1c[nH]c2ccccc12	-67*	/	/	0.82µM*	-6	1.5µM*
NP(=O)(OCC(F)(F)F)Oc1cccc2ccccc12 (centres undefined)	-2	/	5%	-14%	0	-23%
Oc1cccc(Cl)c1Cl	/	/	3%	/	/	/
CC(NS(C)(=O)=O)c1nnc2n1-c1ccc(Br)cc1C(c1ccccc1Cl)=NC2 (centres undefined)	-8	-20	/	7%	5	?
C[C@]12C[C@H]3S[C@H]3C[C@@H]1CC[C@@H]1[C@@H]2CC[C@]2(C)[C@@H](O)CC[C@@H]12	/	/	/	-27%[21.1 µM]	/	-29%[21.1 µM]
Cc1ccc(N=Nc2c(O)[nH]c(=O)[nH]c2=O)c([N+](=O)[O-])c1	47	-19	8%	-17%	?	-18%
Cc1cc(C)cc(OCC(=O)Nc2ccc(-c3nc4ccccc4s3)cc2)c1	/	/	-7%	10µM*	/	9.2µM*
COc1ccc(Br)cc1C1SCC(=O)Nc2c1c(C)nn2-c1ccccc1C (centres undefined)	/	/	9%	?	/	18µM*
COC(=O)C(Cc1ccc(N(CCCl)CCCl)cc1)N=Cc1ccccc1O (centres undefined)	-97*	1	3%	0.12µM*	-5	0.082µM*
CSc1ccccc1C(=O)C1CCCN(Cc2ccn[nH]2)C1 (centres undefined)	8	1	4%	-6%	7	-1%
CC(=O)OC1C(O)C(C)OC(OC2C(OC(=O)C3CCC4C(C3)OC3(CC(OC(=O)/C=C/c5ccccc5)C(C)CO3)C43CO3)OC(C)C(O)C2OC(C)=O)C1O (centres undefined)	-98*	6	/	0.15µM*	0	0.073µM*
SMILES	IL1B secr inh	CtBP-E1A blk	TDP1 block	DT40 TDP1 CPT	Six1-Eya2 blk	TDP1 cell noCPT
CCC1(CC)C(=O)NC(=NCCc2c[nH]c3ccccc23)NC1=O	24	-8	0%	-1%	-1	9%
C/C(=N\Nc1cccc2ccccc12)c1c(O)n(Cc2ccccc2)c(=O)[nH]c1=O	4	0	8%	16µM*	11	21µM*
COc1ccc(CNCCc2c[nH]c3ccccc23)c(OC)c1C	/	7	/	5.8µM*	8	7.3µM*
COc1ccc(S(=O)(=O)N2c3ccc(F)cc3CCC2C)cc1 (centres undefined)	53	/	/	0.92µM*	0	0.58µM*
NC[C@@H](CC(=O)O)c1ccc(Cl)cc1	/	/	-4%[56.1 µM]	12%	/	-1%
Cc1cccc(N=C2c3cc([N+](=O)[O-])ccc3-c3c2cc([N+](=O)[O-])cc3[N+](=O)[O-])c1	-96*	?	/	8.2µM*	?	18µM*
CC(=O)C1=C(O)C2C3c4c[nH]c5cccc(c45)CC3C(C)(C)N2C1=O (centres undefined)	/	/	4%	10µM*	/	7.3µM*
CC(=O)CC(c1ccc2c(c1)OCO2)c1c(O)c2ccccc2oc1=O (centres undefined)	-3	0	/	-21%	-1	-20%
c1cncc(CNCCc2ccc3c(c2)OCO3)c1	-6	/	4%	4%	-3	-9%
Cc1[nH]c2ccc(OC(F)(F)F)cc2c1CCNCc1ccc(Cl)cc1	-97*	-11	/	26µM*	1	15µM*
C[C@H]1C[C@H]2[C@@H]3CCC4=CC(=O)C=C[C@]4(C)[C@@]3(F)[C@@H](O)C[C@]2(C)[C@@]1(O)C(=O)CCl	/	/	/	-97%	/	0.053µM*
CC(=O)Nc1cc(-c2ccc(C(=O)NC3CC3)cc2)cn2c(-c3ccc(F)c(Cl)c3)cnc12	-12	-2	/	?	-4	15µM*
C=CCn1c(O)c(C(C)=NCCN2CCN(C(=S)NC)CC2)c(=O)[nH]c1=O	5	-11	/	2%	-19	3%
COc1cc(NC(=O)c2cccc3c(-c4cccnc4)coc23)cc(OC)c1OC	-78*	-15	/	3.7µM*	-5	3.3µM*
